# The entries come from a sample that favours the strongest signals as a whole.
# B1: PX9937J-pdi-523-26-523 (Parabacteroides distasonis) (protein)
# chain: EPVSSISDANYWKSPDLFKAFNIGLHGLLRSQSSYNIFVLGEPRSDIYGDQPFGGEATQGVERFSYNTINAEFTGISNFANFYTTLNQINLMIRRTNETDLLGEAEKNYYLGQAYGLRAYIYFHLLRSWGDVIITTEPTLGSELDISHLDKAASPASEVMDLIKKDIDASEKAFGGDYSYKQGKCYWSKPATLMLKGEVYLWSGRQMGGGTGDYTVAKTALQDLQQNGNLKLQEKFTDVFSFNNKENSEMIFALHSGKEDDFMMWRDYNWRNNMVPQREYMAGYCDETGTPFLEIPGYNLQGLMRYQVKKDHYLKSFREGDTRLKGTLKAVYKKHEDGTLEYIAPIQYKFQGTTLEGSNERSWYDDYPIYRYADALLLLAEAKALLGEDPSTEINAVRERAYGSEYFNAHKNEVAYPNDKGSFYNDNPFEAGDENVMEAILKERLREFFFEGKRWYDLRRFGKDYVLKYTTAQESRLLWPINEGALTNNPALKQTPGY
# Columns and labels:
# Test in all cases: glycan array binding signal (z-score within array); higher = stronger binding
# Settings in all cases: glycan notation: IUPAC condensed, linker removed
# GalNAc(b1-4)GlcNAc6S = molecular target: GalNAc(b1-4)GlcNAc6S
# Method in brief: (§1)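 Negative Z-scores can be read as non-binding. The Z-score is calculated within each array and then averaged across arrays of one protein sequence at different concentrations or buffers and across linkers. Arrays, 3228 in all, were curated from the Consortium for Functional Glycomics database and kept only where the protein sequence was available.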
# GalNAc3S(b1-4)GlcNAc = molecular target: GalNAc3S(b1-4)GlcNAc
# Method in brief: as §1
# Glc(b1-4)Glc = molecular target: Glc(b1-4)Glc
# Method in brief: as §1
# GlcA(b1-6)Gal = molecular target: GlcA(b1-6)Gal
# Method in brief: as §1
# [1] = molecular target: GlcNAc(a1-4)Gal(b1-4)GlcNAc(b1-3)Gal(b1-4)GlcNAc
# Method in brief: as §1
# [2] = molecular target: GlcNAc(b1-2)Gal(b1-3)GalNAc
# Method in brief: as §1
# [3] = molecular target: GlcNAc(b1-2)[GlcNAc(b1-4)]Man(a1-3)[GlcNAc(b1-4)][GlcNAc(b1-2)[GlcNAc(b1-6)]Man(a1-6)]Man(b1-4)GlcNAc(b1-4)[Fuc(a1-6)]GlcNAc
# Method in brief: as §1
# [4] = molecular target: GlcNAc(b1-3)Gal(b1-4)GlcNAc(b1-3)Gal(b1-4)GlcNAc(b1-3)Gal(b1-4)GlcNAc(b1-3)Gal(b1-4)GlcNAc(b1-2)[GlcNAc(b1-3)Gal(b1-4)GlcNAc(b1-3)Gal(b1-4)GlcNAc(b1-3)Gal(b1-4)GlcNAc(b1-3)Gal(b1-4)GlcNAc(b1-6)]Man(a1-6)[GlcNAc(b1-3)Gal(b1-4)GlcNAc(b1-3)Gal(b1-4)GlcNAc(b1-3)Gal(b1-4)GlcNAc(b1-3)Gal(b1-4)GlcNAc(b1-2)Man(a1-3)]Man(b1-4)GlcNAc(b1-4)[Fuc(a1-6)]GlcNAc
# Method in brief: as §1
# [5] = molecular target: GlcNAc(b1-3)Gal(b1-4)GlcNAc(b1-3)GalNAc
# Method in brief: as §1
# [6] = molecular target: GlcNAc(b1-3)Gal(b1-4)GlcNAc(b1-6)[Gal(b1-3)]GalNAc
# Method in brief: as §1
# [7] = molecular target: GlcNAc6S(b1-3)Gal(b1-4)GlcNAc
# Method in brief: as §1
# [8] = molecular target: Man(a1-2)Man(a1-2)Man(a1-6)[Man(a1-3)]Man
# Method in brief: as §1
# Man(a1-2)Man(a1-3)Man = molecular target: Man(a1-2)Man(a1-3)Man
# Method in brief: as §1
# [9] = molecular target: Man(a1-2)Man(a1-3)[Man(a1-2)Man(a1-6)]Man(a1-6)[Man(a1-2)Man(a1-2)Man(a1-3)]Man
# Method in brief: as §1
# [10] = molecular target: Neu5Ac(a2-3)Gal(b1-3)GlcNAc(b1-3)Gal(b1-3)GlcNAc
# Method in brief: as §1
# [11] = molecular target: Neu5Ac(a2-3)Gal(b1-3)[Fuc(a1-4)]GlcNAc
# Method in brief: as §1
# [12] = molecular target: Neu5Ac(a2-3)Gal(b1-3)[Neu5Ac(a2-6)]GalNAc
# Method in brief: as §1
# [13] = molecular target: Neu5Ac(a2-3)Gal(b1-4)GlcNAc(b1-6)[Gal(b1-3)]GalNAc
# Method in brief: as §1
# [14] = molecular target: Neu5Ac(a2-3)Gal(b1-4)[Fuc(a1-3)]GlcNAc(b1-3)Gal(b1-4)GlcNAc
# Method in brief: as §1
# [15] = molecular target: Neu5Ac(a2-6)Gal(b1-4)GlcNAc(b1-2)Man(a1-3)Man(b1-4)GlcNAc(b1-4)GlcNAc
# Method in brief: as §1
# [16] = molecular target: Neu5Ac(a2-6)Gal(b1-4)GlcNAc(b1-2)Man(a1-3)[Gal(b1-4)GlcNAc(b1-2)Man(a1-6)]Man(b1-4)GlcNAc(b1-4)GlcNAc
# Method in brief: as §1
# [17] = molecular target: Neu5Ac(a2-6)Gal(b1-4)GlcNAc(b1-2)Man(a1-3)[Neu5Ac(a2-3)Gal(b1-4)GlcNAc(b1-2)Man(a1-6)]Man(b1-4)GlcNAc(b1-4)GlcNAc
# Method in brief: as §1
# [18] = molecular target: Neu5Ac(a2-6)Gal(b1-4)GlcNAc(b1-3)Gal(b1-3)GlcNAc
# Method in brief: as §1
# [19] = molecular target: Neu5Ac(a2-6)Gal(b1-4)GlcNAc(b1-6)[Gal(b1-3)]GalNAc
# Method in brief: as §1
# [20] = molecular target: Neu5Ac(a2-8)Neu5Ac(a2-8)Neu5Ac
# Method in brief: as §1
# [21] = molecular target: Neu5Ac(a2-8)Neu5Gc(a2-3)Gal(b1-4)GlcNAc
# Method in brief: as §1
# [22] = molecular target: Neu5Ac9Ac(a2-3)Gal(b1-4)GlcNAc
# Method in brief: as §1
binder,measurement,setting,value
B1,glycan array binding signal (z-score),GalNAc(b1-4)GlcNAc6S,4.57
same,glycan array binding signal (z-score),GalNAc3S(b1-4)GlcNAc,0.755
same,glycan array binding signal (z-score),Glc(b1-4)Glc,-0.296
same,glycan array binding signal (z-score),GlcA(b1-6)Gal,-0.638
same,glycan array binding signal (z-score),[1],-0.296
same,glycan array binding signal (z-score),[2],-0.438
same,glycan array binding signal (z-score),[3],-0.488
same,glycan array binding signal (z-score),[4],4.67
same,glycan array binding signal (z-score),[5],-0.404
same,glycan array binding signal (z-score),[6],-0.195
same,glycan array binding signal (z-score),[7],0.294
same,glycan array binding signal (z-score),[8],-0.284
same,glycan array binding signal (z-score),Man(a1-2)Man(a1-3)Man,-0.138
same,glycan array binding signal (z-score),[9],-0.317
same,glycan array binding signal (z-score),[10],-1
same,glycan array binding signal (z-score),[11],0.062
same,glycan array binding signal (z-score),[12],0.071
same,glycan array binding signal (z-score),[13],-0.1
same,glycan array binding signal (z-score),[14],3.41
same,glycan array binding signal (z-score),[15],-0.373
same,glycan array binding signal (z-score),[16],4.14
same,glycan array binding signal (z-score),[17],-0.327
same,glycan array binding signal (z-score),[18],-0.303
same,glycan array binding signal (z-score),[19],0.505
same,glycan array binding signal (z-score),[20],-0.094
same,glycan array binding signal (z-score),[21],9.17
same,glycan array binding signal (z-score),[22],-0.44
